# Screens deposited in PubChem BioAssay by National Center for Advancing Translational Sciences (NCATS).
# Most compounds without a hit are left out; they make up all but 8.2% or so of the library.
# ELG1 DNA repair: qHTS screen for small molecules that inhibit ELG1-dependent DNA repair in human embryonic kidney (HEK293T) cells expressing luciferase-tagged ELG1; HEK293T ELG1-luciferase reporter, luminescence, 16 h; DNA damage induced by 5-fluorouridine; Potency, µM (titrated, usually from 46.1 µM), for inactives: top-dose activity change, negative = inhibition, usual class: inhibitors; actives 2.3% (n = 330,000); AID 504467, 2011; also: % is scaled to controls: 0 for no effect and ±100 for the full control effect; nearly all actives have a fitted effect of over 55% in size
#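 DMSO vehicle served as the neutral condition. Each well held 2,000 cells given 5-fluorouridine plus compound; after 16 hr at 37 °C/5% CO2, ONE-Glo was added and luciferase measured 30 min later.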
# SW480 rereplic: A quantitative high throughput screen for small molecules that induce DNA re-replication in SW480 colon adenocarcinoma cells; SW480 DNA re-replication, Hoechst DNA content imaging, 48 h; Potency, µM (doses to about 46.1 µM), for inactives: at the highest dose re-replication activation, usual class: activators; actives 1.8% (n = 340,000); also: % of control where 0% means no effect; nearly all actives have a fitted effect of over 55% in size
#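 Compounds, transferred as 23 nL by pin tool, were incubated with cells for 48 hr; DNA content per nucleus was then quantified by Hoechst staining and fluorescence plate imaging.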
# MCF10A rereplic: A quantitative high throughput screen for small molecules that induce DNA re-replication in MCF 10a normal breast cells. MCF 10A DNA re-replication, Hoechst nuclear intensity, 48 h. Potency, µM (highest dose often 46.1 µM), for the others: top-dose activity, positive = re-replication, hits mostly activators. actives 2.9% (n = 350,000); also: % of control where 0% means no effect; nearly all actives have a fitted effect of over 50% in size
# KB-3-1 tox: qHTS assay for MDR1-selective chemotherapeutics: Primary screen using the parental adenocarcinoma cell KB-3-1; AID 1347075, 2019; actives 1.4% (n = 400,000); Potency, µM (doses to about 46.1 µM), hits mostly cytotoxic; KB-3-1 viability, CellTiter-Glo ATP luminescence, 72 h; also: % is scaled to controls: 0 for no effect and ±100 for the full control effect; nearly all actives have a fitted effect of over 60% in size
#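 Cytotoxicity measured as CellTiter-Glo luminescence after 72 h at 37 C. Compound titrations were pinned onto drug-naive KB-3-1 parental adenocarcinoma cells grown in DMEM with 10% FBS, and normalized data fitted to concentration-response curves.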
# KB-V1 MDR tox: qHTS assay for MDR1-selective chemotherapeutics: Primary screen using the drug-selected MDR subline cells KB-V1 | KB-V1 MDR cells viability, CellTiter-Glo, 72 h | AID 1347076, 2019 | actives 3.4% (n = 400,000) | Potency, µM (highest dose often 46.1 µM), hits mostly cytotoxic; also: % is scaled to controls: 0 for no effect and ±100 for the full control effect; nearly all actives have a fitted effect of over 60% in size
#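 Readout: CellTiter-Glo luminescence, 10 min after addition. Cells: KB-V1 MDR subline, 72 h at 37 degrees C with compound. Analysis: corrected, normalized data fitted to concentration-effect curves.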
# Starred values were filed as active, the others as inactive; i = inactive; ? = inconclusive; · = no result shown; ! = a repeat was not active. Calls follow the shape of the dose curve; as a rule, active = well fitted curve in the direction sought with a large enough effect; inconclusive = small, poorly fitted or top-dose-only effect, or another doubt; inactive = no such curve, though single readings can be large; an effect the other way counts as inactive or inconclusive. Potency is read from the fitted curve at half-maximal effect.
SMILES,ELG1 DNA repair,SW480 rereplic,MCF10A rereplic,KB-3-1 tox,KB-V1 MDR tox
COc1cc(Nc2nnc(C)s2)c(Cl)cc1Cl,-23.3%,-2.2%,-0.6%,i,i
COc1ccc2c(=O)c3c(=O)n(Cc4ccco4)c(-c4ccccc4)nc3oc2c1,?,-0.1%,21.6%,i,4.61µM*
COc1cccc(C(=O)NCCS(=O)(=O)N2CCCCC2)c1,19.1%,-0.6%,-2.3%,i,i
COc1ccc(NC(=O)C2CCCN(c3nccc(C)n3)C2)cc1 (centres undefined),-3.1%,-18.7%,14.9%,i,i
Cc1cc(C)c(NC(=O)Cc2ccc(-n3c(C)nc4cccnc43)cc2)c(C)c1,·,·,·,i,i
CCNCc1nc2cc(OC)c(OC)cc2c(=O)[nH]1,-2.4%,-7.7%,2.1%,i,i
CCOC(=O)N1CCC(N(C(=O)Nc2cccc(OC)c2)C(C)CC)CC1 (centres undefined),-8.4%,-4.2%,-10.1%,i,18.4µM*
O=C1CS/C(=N/N=C/c2cccs2)N1Cc1ccc(F)cc1,20.6µM*,-16.1%,15.4%,?,i
COc1ccccc1NC(=O)c1ccc2c(O)c(S(=O)(=O)c3ccccc3)c(=O)[nH]c2c1,6.7%,3.2%,-0.3%,i,i
Cc1ccc(NC(=S)NCC23C=CC(O2)C2C(=O)N(c4ccc(C)cc4)C(=O)C23)cc1 (centres undefined),-14.6%,?,?,i,13µM*
Cc1ccc(NC(=S)NNC(=S)Nc2ccc(C)cc2C)cc1,-19.1%,26.2%,20.7%,1.03µM*,4.61µM*
S=C(NCCCc1cnc[nH]1)NCCCN(CCc1ccccc1)c1ccc(Br)cn1,·,·,·,?,i
Cc1ccc(C2CC(=O)C=C(NCC(C)C)C2)cc1 (centres undefined),-7.2%,-12.3%,?,?,?
Cc1ccc(C2=C(O)C(=O)C(c3ccc(C)cc3)=C(O)C2=O)cc1,·,17.1%,?,?,14.6µM*
S=C(NCC1CCCO1)N1CCN(c2nc(-c3ccccc3)cs2)CC1 (centres undefined),23.1µM*,?,10.6%,?,i
CC(=O)c1c(O)c(C)c(O)c2c1OC1=Cc3c(c(C)nn3-c3ccccc3)C(=O)C12C (centres undefined),·,·,·,i,i
CC(=O)c1cccc(NCC(=O)Nc2cc(S(=O)(=O)N3CCCCC3)ccc2C)c1,?,-3.0%,?,i,?
COc1cc2c(C(=O)Nc3ccc4c(c3)OCO4)cn(CC(C)C)c(=O)c2cc1OC,9.2µM*,·,·,·,·
O=C(CSc1n[nH]c(=O)n1Cc1ccccc1)Nc1ccc(F)c(F)c1F,2.9%,-8.5%,17.9%,?,16.4µM*
COc1ccc(S(=O)(=O)N(C)C)cc1NC(=O)Cc1c[nH]c2ccccc12,?,3.66µM*,3.6%,i,i
Cc1ccc(C)c(Cn2c(=O)cc(C(F)(F)F)c3c(C)nn(C)c32)c1,·,·,·,i,i
Cc1ccc(CN2CCC(c3cc(-c4cccs4)n[nH]3)CC2)cc1,-9.3%,10.4%,?,i,?
C[C@H]1CCC/C=C/[C@@H]2C[C@H](O)C[C@H]2[C@H](O)[C@H](S(=O)c2ccc(O)cc2)CC(=O)O1 (some centres undefined),·,?,20.8%,0.0092µM*,?
CCCCOc1ccc(CSC2=NCCN2)cc1[N+](=O)[O-],15.3%,?,20.6µM*,?,?
CCOc1ccc(NC(=O)CN2CCCN(Cc3cc(C)ccc3C)S2(=O)=O)cc1,·,·,·,i,i
SMILES,ELG1 DNA repair,SW480 rereplic,MCF10A rereplic,KB-3-1 tox,KB-V1 MDR tox
Cc1cc(Sc2nnc(N)s2)c2ccccc2n1,0.0%,-0.4%,?,i,i
Cc1cccc(-n2nnnc2S(C)(=O)=O)c1,·,·,·,i,?
Cc1c(C(=O)N2CCN(Cc3ccc4c(c3)OCO4)CC2)sc2ncnc(N3CCN(c4ccccc4)CC3)c12,4.61µM*,-5.5%,2.9%,i,i
COc1ccc(NC(=S)NNC(=O)C2CC2c2ccc(C)cc2)cc1 (centres undefined),-10.3%,18.4µM*,?,i,i
CCOc1cccc(-c2cc(-c3n[nH]c(=S)n3CC)c3ccccc3n2)c1,-11.8%,15.2%,26.3%,i,9.2µM*
COC(=O)c1ccccc1NC(=O)Cn1c(=O)n(CCCC(=O)NCc2ccccc2Cl)c(=O)c2ccccc21,·,·,·,i,i
Cc1ccc(S(=O)(=O)/N=C2\C=C(Nc3cccc(C(=O)O)c3)C(=O)c3ccccc32)c(C)c1,?,?,6.51µM*,?,i
Nc1c(Cl)ncnc1N/N=C/c1ccccn1,?,?,?,8.2µM*,i
N#CCCN(C(=S)NC(=O)C1CCCCC1)c1ccccc1F,0.9%,-1.9%,-29.8%,?,i
CCOc1cc(/C=N/NC(N)=O)cc(Br)c1OCc1ccccc1F,-17.4%,1.9%,17.2%,i,i
COc1ccc(-c2ccnc(-c3ccncc3)n2)cc1,7.8%,20.6µM*,17.1%,?,i
CCNC(=O)NC(=O)CSc1nc2ccccc2n1CC(C)C,20.8%,-3.4%,5.1%,i,2.91µM*
CC(=O)Nc1ccc(CN2CCN(C3CCCC3)C(CCO)C2)cc1 (centres undefined),-7.3%,4.1%,2.59µM*,i,i
COCCCNC(=O)c1c(N)n(-c2ccc3c(c2)OCO3)c2nc3ccccc3nc12,-23.9%,6.51µM*,10µM*,i,i
O=C(N/N=C/c1ccccc1F)c1cc2c(ccc3ccccc32)o1,4.5%,15.3%,-9.5%,i,i
CCOc1ccc(-c2cc3c(=O)n(CC(=O)Nc4c(C)cccc4C)ccn3n2)cc1,·,·,·,i,i
CC(=O)N/N=C/c1cc(C(C)C)cc(/C=N/NC(C)=O)c1O,9.0%,14.6µM*,18.4µM*,i,?
Cc1onc(-c2ccccc2Cl)c1C(=O)N1CCc2ccccc21,?,7.4%,1.2%,i,23.1µM*
Cc1ccc(S(=O)(=O)CC(=O)N2CCCC2)cc1,?,-9.4%,2.1%,i,?
COc1ccc(C2=Nn3c(nnc3-c3ccccc3OC)SC2)cc1OC,-10.0%,0.366µM*,0.366µM*,0.013µM*,1.16µM*!
CCOCCCn1c(=N)c(C(=O)NCC2CCCO2)cc2c(=O)n3cccc(C)c3nc21 (centres undefined),·,·,·,i,i
Cc1cc(Br)cn2c(Cc3ccccc3)c(-c3cccc(Br)c3)nc12,·,·,·,i,?
